Reference: publication PMC5540273 (PLoS ONE, 2017)

Legend:
Conditions in all cases: concentration: 1 μM, replicates: in singlicate; n = 1
HIPK2 = tested on: HIPK2
HIPK3 = tested on: HIPK3
HIPK4 = tested on: HIPK4
HPK1 = tested on: HPK1
HUNK = tested on: HUNK
ICK = tested on: ICK
IGF1R = tested on: IGF1R
IKK-alpha = tested on: T1, IKK-alpha
T1 construct: gene CHUK

IKK-beta = tested on: T2, IKK-beta
T2 construct: gene IKBKB

IKK-epsilon = tested on: T3, IKK-epsilon
T3 construct: gene IKBKE

INSRR = tested on: INSRR
INSR = tested on: INSR
IRAK1 = tested on: IRAK1
IRAK3 = tested on: IRAK3
IRAK4 = tested on: IRAK4
ITK = tested on: ITK
[1] = tested on: JAK1(JH1domain-catalytic)
[2] = tested on: JAK1(JH2domain-pseudokinase)
[3] = tested on: JAK2(JH1domain-catalytic)
[4] = tested on: JAK3(JH1domain-catalytic)
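Also: KINOMEscan kinase panel screen.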

SMILES | %Inh (HIPK2) | %Inh (HIPK3) | %Inh (HIPK4) | %Inh (HPK1) | %Inh (HUNK) | %Inh (ICK) | %Inh (IGF1R) | %Inh (IKK-alpha) | %Inh (IKK-beta) | %Inh (IKK-epsilon) | %Inh (INSRR) | %Inh (INSR) | %Inh (IRAK1) | %Inh (IRAK3) | %Inh (IRAK4) | %Inh (ITK) | %Inh [1] | %Inh [2] | %Inh [3] | %Inh [4]
O=c1cc(N2CCOCC2)nc2n(Cc3cccc(Cl)c3)ccn12 [GSK2296823] | 0% | 18% | 0% | 37% | 0% | 19% | 1% | 3% | 17% | 35% | 0% | 0% | 60% | 32% | 16% | 19% | 0% | 0% | 10% | 0%
NC(=O)c1sc(-n2cnc3ccccc32)cc1OCc1ccccc1F [GSK1024306] | 44% | 0% | 24% | 51% | 0% | 0% | 0% | 0% | 2% | 0% | 0% | 0% | 0% | 0% | 0% | 8% | 6% | 0% | 21% | 0%
Cl.c1ccc(Cn2ccc3cc(Nc4ncnc5ccccc45)ccc32)cc1 [GW275568] | 0% | 9% | 0% | 31% | 3% | 0% | 0% | 0% | 0% | 24% | 0% | 12% | 0% | 0% | 0% | 12% | 18% | 10% | 100% | 0%
CCc1nc(-c2cccc(N(C)S(=O)(=O)c3ccccc3)c2)c(-c2ccnc(Nc3ccc(N4CCN(C(C)=O)CC4)nc3)n2)s1 [GSK1645895] | 0% | 17% | 0% | 35% | 0% | 13% | 0% | 0% | 1% | 39% | 0% | 20% | 11% | 0% | 13% | 0% | 15% | 21% | 0% | 0%
Cl.c1ccc(Cn2ncc3cc(Nc4ncnc5ccccc45)ccc32)cc1 [GW273749] | 0% | 0% | 0% | 20% | 0% | 0% | 0% | 0% | 31% | 24% | 0% | 3% | 0% | 0% | 9% | 0% | 8% | 0% | 11% | 0%
Cn1ccc2ncnc(Nc3ccc(Oc4cccc(Cl)c4)c(Cl)c3)c21 | 37% | 22% | 3% | 2% | 0% | 12% | 0% | 3% | 7% | 11% | 0% | 16% | 27% | 6% | 27% | 23% | 16% | 0% | 15% | 4%
Fc1cccc(COc2ccc(Nc3ncnc4cc[nH]c34)cc2Cl)c1 | 27% | 40% | 9% | 0% | 8% | 5% | 5% | 5% | 23% | 39% | 0% | 0% | 6% | 0% | 4% | 13% | 0% | 36% | 19% | 0%
CC(C)(C)OC(=O)NC1CCCN(c2cc(-c3ccc4c(N)n[nH]c4c3)nc(N)n2)C1 (stereo not shown) [GSK2286096] | 0% | 12% | 0% | 26% | 5% | 7% | 0% | 0% | 0% | 12% | 0% | 0% | 0% | 0% | 8% | 6% | 6% | 15% | 0% | 0%
